More than one record can exist for a structure, and the calls need not agree. The source made the active and inactive calls. The calls were made as follows: active = hit-call score of the fitted dose curve at least 0.9, where 1 is the maximum; inactive = score below 0.9.

What is called AC50 is the concentration at which the activity in the assay is half-maximal.

Read-out in the assay: Interleukin-8 (IL8), CXCL8 (gene 3576)
As to the kind of experiment: BSK_KF3CT_IL8: BioMAP Diversity Plus: KF3CT Assay for Interleukin-8 (IL8) Biomarker Activity (AID 2284254). The settings on record: primary human keratinocytes with fibroblasts. Here is the method:
BSK_KF3CT is a cell-based, multiplexed-readout assay that uses keratinocytes and foreskin fibroblasts, a human skin primary cell co-culture, with measurements taken at 24 hours after chemical dosing in a 96-well plate.BSK_KF3CT_IL8 is an assay component measured in the BSK_KF3CT assay. It measures IL-8 antibody related to regulation of gene expression using ELISA technology.Data from the assay component BSK_KF3CT_IL8 was analyzed at the endpoint, BSK_KF3CT_IL8, in the positive analysis fitting direction relative to DMSO as the negative control and baseline of activity. Using a type of binding reporter, gain or loss-of-signal activity can be used to understand protein changes. To generalize the intended target to other relatable targets, this assay endpoint is annotated to the 'cytokine' intended target family, where the subfamily is 'interleukins'.
The levels of cell surface (or secreted, indicated by the prefix "s") biomarker endpoints were measured by ELISA. Overt cytotoxicity to cells in confluent adherent cultures (all systems other than the BT system) was assessed by measuring total protein levels using sulforhodamine B (SRB) staining in parallel cultures at the time of biomarker measurements, indicated as SRB endpoints. For proliferation assays for adherent cell types, individual cell types are cultured at sub-confluence and relative cell numbers quantified by SRB staining at time points optimized for each system (48 h: 3C and CASM3C systems; 72 h: BT and HDF3CGF systems; 96 h: SAg system). SRB was performed by staining cells with 0.1% SRB after fixation with 10% TCA and reading wells at 560 nm.Viability and proliferation of PBMC (T cells) was quantified by Alamar Blue reduction for the SAg and BT systems. For PBMC viability (referred to as PBMC Cytotoxicity within the assay endpoint names), cells were plated (75,000/well in a 96-well plate) and then chemical samples added for 1 h before addition of activators, SEB and TSST-1 (20 ng/mL final concentration each). Cells were incubated for 90 h. Then, Alamar Blue (20 uL/well) (Invitrogen, Cat DAL1100) was added for 6 h, and the plates were read with a fluorescence microplate reader at 546/580 nm (excitation/emission). For PBMC proliferation, cells were plated and activated as above but incubated for only 16 h prior to addition of Alamar Blue. Plates were read after 6 h.
In the case of `CC(=O)c1ccc(C)cc1`, the outcome was inactive.
As to `c1ccc(OCCOc2ccccc2)cc1`, the result was inactive.
Regarding `O=S(=O)(O)C(F)(F)C(F)(F)OC(F)(F)C(F)(F)F`, the outcome was inactive.
As for `C=C(C)C(=O)OCCC(F)(F)C(F)(F)C(F)(F)C(F)(F)C(F)(F)C(F)(F)C(F)(F)C(F)(F)F`, the outcome was inactive.
As for `CCn1cc(C(=O)O)c(=O)c2ccc(C)nc21`, the outcome was inactive.
Still for that read-out and setting: in the case of `C=C(F)C(=O)OC(C(F)(F)F)C(F)(F)F` it was “inactive”.
Regarding `O=C(O)C(F)(F)OC(F)(F)C(F)(F)OC(F)(F)C(F)(F)C(F)(F)C(F)(F)F`, the AC50 was 42.7 µM (active) and the outcome was inactive.
As for `CC(C)(CO)CO`, the outcome was inactive.
With `CCCCN(CCO)CCO`, the result was inactive.
Same read-out and setting: the value for `CC(C)CCCC(C)(C)O` was “inactive”; that for `O=C(O)C(F)(F)C(F)(F)C(F)(F)C(F)(F)C(F)(F)C(F)(F)C(F)(F)C(F)F` was “inactive”.
`OCC(F)(OC(F)(F)C(F)(OC(F)(F)C(F)(F)C(F)(F)F)C(F)(F)F)C(F)(F)F` (stereo not given): the result was inactive and the AC50 is 4.96 µM (active).
Regarding `CCCO[Si](OCCC)(OCCC)OCCC`, the result was inactive.

The record behind these values is PubChem BioAssay (EPA / NIEHS).
